Screening data (PubChem)
In the library only some 6.5% were active in any assay of this set; here they are far more common.
MARV entry inh = qHTS for inhibitors of binding or entry into cells for Marburg Virus | Marburg virus pseudotyped entry inhibition, cell reporter | Potency, µM (titrated, usually from 37.8 µM), inactives show top-dose activity change, negative = inhibition, actives largely listed as inhibitors | 300,000 tested, 1.8% active | AID 540276, 2011; calls by dose curve; tested in HEK293 cells; also: potency is read from the fitted curve at half-maximal effect
VACV mCherry inh = qHTS for Stage-Specific Inhibitors of Vaccinia Orthopoxvirus: mCherry Reporter Primary qHTS | Vaccinia virus mCherry reporter infection, fluorescence | Potency, µM (doses to about 36.5 µM), inactives show at the highest dose activity change, negative = inhibition, actives largely listed as inhibitors | 310,000 tested, 0.63% active; calls by dose curve; tested in A549 cells; also: potency is read from the fitted curve at half-maximal effect; nearly all actives have a fitted effect of over 35% in size
Vaccinia Venus = qHTS for Stage-Specific Inhibitors of Vaccinia Orthopoxvirus: Venus Reporter Primary qHTS. Vaccinia virus Venus reporter expression, fluorescence. Potency, µM (doses to about 36.5 µM), for inactives: top-dose activity change, negative = inhibition, hits mostly inhibitors. 330,000 tested, 0.46% active. AID 720580, 2013; calls by dose curve; tested in A549 cells; also: potency is read from the fitted curve at half-maximal effect; nearly all actives have a fitted effect of over 30% in size
FMDV inh = High Throughput Screening for Foot and Mouth Disease Virus Antivirals; FMDV antiviral cell-based qHTS; AID 1159524, 2015; 410,000 tested, 1.2% active; Potency, µM (doses to about 57.9 µM), inactives show at the highest dose activity change, negative = inhibition, most hits filed as inhibitors; calls by dose curve; tested in HEK293T cells; also: read-out not given here; potency is read from the fitted curve at half-maximal effect; nearly all actives have a fitted effect of over 45% in size
Lassa entry inh = qHTS for Inhibitors of binding or entry into cells for Lassa Virus; Lassa virus pseudotype entry inhibition, cell reporter; 300,000 tested, 1.2% active; Potency, µM (titrated, usually from 37.9 µM), without a hit: top-dose activity change, negative = inhibition, hits mostly inhibitors; calls by dose curve; tested in HEK293 cells; also: potency is read from the fitted curve at half-maximal effect; nearly all actives have a fitted effect of over 50% in size
HCMV inh = qHTS Assay for inhibitors of the human cytomegalovirus (HCMV); HFF cells, HCMV-luciferase reporter, 72 h; active compounds read low; activity change, negative = inhibition, % at 57.5 µM; 410,000 tested, 4.5% active; AID 1259415, 2018; in the data active = activity change below about -60%; inconclusive = no clear call, values can overlap the other calls; inactive = above about -39%
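Inhibition of viral replication was scored as loss of reporter luminescence in HFFs infected with HCMV-luciferase (MOI 1 PFU/cell) for 72 h; compounds tested at 2 doses, normalized to buffer and Salinomycin controls.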
The depositor's hits bear a star; i = inactive; ? = inconclusive; · = no result given; ! = not active in a repeat; [ ] = remark or other dose. % is scaled to controls: 0 for no effect and ±100 for the full control effect.

SMILES	MARV entry inh	VACV mCherry inh	Vaccinia Venus	FMDV inh	Lassa entry inh	HCMV inh
O=c1sc2ccccc2c(N2CCOCC2)c1[N+](=O)[O-]	3%	i	-8%	5%	6%	7
CCCOc1cccc(C(=O)NC(=S)Nc2cccc(C(F)(F)F)c2)c1	4%	-9%	-12%	·	?	?
CCOC(=O)Nc1ccc(S(=O)(=O)NCc2ccccc2)cc1	-17%	?	-19%	·	?	-62*
Cc1ccc2c(c1)C(=O)C(=O)N2Cc1ccc(Br)cc1	·	-10%	?	0%	·	-76*
Cc1cc(C)n(-c2ccc(C(=O)OCC(=O)N(CC(C)C)C3CCS(=O)(=O)C3)cc2)n1 (centres undefined)	21%	·	·	21%	-2%	-86*
Cn1nnnc1SCCNCc1ccccc1OCc1ccc(Cl)cc1Cl	8%[46.1 µM]	i[7.34 µM]	-16%[7.34 µM]	?	-27%[46.1 µM]	-39
O=C(NCc1ccc(F)cc1)c1ccc(S(=O)(=O)N2CCCC2)cc1	·	i	-7%	-6%	·	-8
NC(Cc1ccc(C(F)(F)F)cc1)c1csc(NC(=O)Nc2ccccc2)n1 (centres undefined)	·	?	10µM*	-24%	·	-28
CCOc1ccccc1CNS(=O)(=O)c1ccc(-c2cnc(C3CC3)o2)cc1	·	?	?	?	?	-69*
O=C1NC(=O)N(c2ccc(Cl)cc2)C(=O)/C1=C\c1ccc(Sc2nc3ccccc3[nH]2)o1	?	105%	402%	-15%	?	-9
S=C(NCc1ccc(Cl)cc1Cl)NC1CCCCC1	?	?	?	-6%	8.9µM*	-78*
CCCn1c2c(c(=N)c3c1CCC3)CCC2	?	-11%	-25%	?	-7%	-74*
CCOC(=O)/C=C/c1ccc2c(c1)S(=O)(=O)N(C1CCCC1)[C@H]2CC(=O)OCC	·	-6%	-25%	·	·	·
COc1ccc(C(=O)/C=C/c2cc(OC)c(O)c(OC)c2)c(F)c1	?	?	178%	?	13µM*	-96*
CC(C)=CCCC(C)=CCON=C1C[C@@H](O)[C@@H](O)[C@@H]2[C@H]3C(=O)N(C[C@@H]4CCCO4)C(=O)[C@@H]3CC[C@@H]12	-5%[14.2 µM]	·	·	·	·	·
COc1ccc(OC)c(S(=O)(=O)Nc2ccc3[nH]c(=O)[nH]c3c2)c1	1%[46.1 µM]	-28%	-23%	-25%	-2%[46.1 µM]	-21
C#CCOCCOCCOCCNc1nc(N2CCN(C(=O)[C@H](CC(N)=O)n3cc(C(N)[C@@H](C)CC)nn3)CC2)nc(N2CCN(C(=O)[C@H](CCC(=O)O)n3cc([C@@H](N)CCCCN)nn3)CC2)n1 (some centres undefined)	·	-20%	0%	-12%	·	22
CCC1COCCS(=O)(=O)N1Cc1cccc(C(F)(F)F)c1 (centres undefined)	·	i	-19%	-13%	·	-15
COc1cc(=O)n2c(c1C(=O)NC(C)c1ccco1)CCN(Cc1cc3ccccc3o1)CC2 (centres undefined)	·	-8%	12%	1%	·	·
COc1ccc(NC(=O)C(CC(C)C)NC(=O)C2CCCCC2)c(OC)c1 (centres undefined)	-9%[46.1 µM]	-1%	-8%	316µM*!	-9%[46.1 µM]	?
CN(C)c1ccc(N=Cc2cccc3ccccc23)cc1	·	37%	5%	·	·	·
COCCNC(=O)C1(C)CCCN(C(=O)c2cccc(Cl)c2)C1 (centres undefined)	·	-24%	0%	-6%	·	10
COc1cc(C)c2ccccc2n1	·	i	-4%	·	·	·
C=C(C)CN1CCN(S(=O)(=O)c2ccc(C)c(N(C)S(=O)(=O)c3ccc(C)cc3)c2C)CC1	?	-23%	-19%	-26%	?	-73*
CCCCN(CC)CCCNC(=O)Cn1nc(CC)n2c(cc3sccc32)c1=O	-1%[46.1 µM]	-11%	-11%	-8%	·	-23
SMILES	MARV entry inh	VACV mCherry inh	Vaccinia Venus	FMDV inh	Lassa entry inh	HCMV inh
N/C(=N\OC(=O)c1cc(Cl)ccc1Cl)c1ccccn1	4.1µM*	·	·	-15%	6.5µM*	-15
Nc1nn(-c2ccccc2)c(N)c1N=Nc1cccc(F)c1	·	·	·	43%	·	95
CC1CCN(S(=O)(=O)c2ccc3nc(Nc4ccc(C#N)cc4)ccc3c2)CC1	·	?	-20%	?	-2%[46.1 µM]	?
C[n+]1c(/C=C/c2ccnc3ccccc23)cc(/C=C/c2ccnc3ccccc23)c2ccccc21	·	21%	7%	·	·	·
CC(=O)Nc1nnc(-c2ccc3c(c2)CCCC3)o1	·	-17%	-30%	20%	·	-26
CC(C)c1c(C(=O)NCC(C)(C)N2CCOCC2)cnn1-c1nccc(-c2ccccc2F)n1	·	-11%	-8%	0%	·	·
CCOC(=O)c1c(S(=O)(=O)Nc2ccc(F)cc2C)c(C)n(C)c1C	·	·	·	53%	·	15
CCCCNC(=O)c1nc2cc(C)c(C)cc2nc1-c1cccc(OC)c1	·	·	·	·	·	19
Cc1cc(C(C)(C)C)cc(C)c1CC1=NCCN1	7.9µM*	-3%	-8%	-21%	?	-12
c1ccc2c(Nc3ccc4c(c3)OCCO4)c3c(nc2c1)CCC3	·	·	·	?	·	-79*
C[C@@H]1CC2=CCCC2[C@]2(O1)C(=O)Nc1cccc(Br)c12 (some centres undefined)	1%[14.2 µM]	·	·	·	·	·
COCCCNC(=O)CCCN1C(=O)CCn2nc(-c3cn(C)c4ccccc34)cc21	·	-8%	0%	-13%	-4%[46.1 µM]	10
COc1ccc(CN2CCN(Cc3ccc(C)cc3)CC2)c(OC)c1	10µM*	-8%	4%	-12%	5%	-10
CC(C)Cc1nc(N2CCN(C(=O)c3ccco3)CC2)c(C#N)c2c1CCC2	?	-20%	-13%	25µM*	?	-31
COc1ccc(/C=N/NC(=O)CCn2cnc3ccccc32)cc1	0%[14.2 µM]	i	-10%	8%	-26%	-1
CC(=O)Nc1ccc(S(=O)(=O)N(C)C2CCN(C)CC2)cc1	-8%	-9%	3%	-11%	2%	-27
COc1ccc(C(=O)/C=C/c2ccccc2)cc1	·	-18%	-8%	12%	·	·
COc1cc(C(C)=NNC(=O)c2ccncc2)ccc1O	3%	-12%	-4%	4%	4%	-101*
